Screening data deposited in PubChem BioAssay by The Scripps Research Institute Molecular Screening Center.
PP5 inh = inhibitors of human protein phosphatase 5 (PP5); inhibition, % at 6.7 µM; AID 1987; 320,000 tested, 0.18% active; purified PP5c, OMFP substrate fluorescence;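 active means inhibition above the campaign's mean inhibition across all tested compounds plus 3 SD, cut at about 9.5% in these data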;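 further: 0% = DMSO only and 100% = 100 µM cantharidin control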
pPAFAH FP inh = pPAFAH (human) enzyme inhibition; 330,000 tested, 1.5% active; Q13093; inhibition, % at 3.39 µM; recombinant pPAFAH, FP-rhodamine probe fluorescence polarization; AID 463082;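 active means inhibition above the mean inhibition across the screen plus 3 SD, cut at about 25% in these data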;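 further: inhibitors block binding of the rhodamine activity-based probe so polarization drops; 0% = enzyme with DMSO and 100% = wells lacking pPAFAH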
PAFAH1B3 FP inh = PAFAH1B3 (human) inhibition | Q15102 | recombinant PAFAH1B3, FP-rhodamine probe, fluorescence polarization | inhibition, % at 3.39 µM | 340,000 tested, 0.28% active;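 active means inhibition above the screen-wide average of all tested compounds plus 3 SD, cut at about 25% in these data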;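 further: 0% = enzyme with DMSO only and 100% = wells lacking PAFAH1B3 protein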
PAFAH2 inh = inhibitors of human PAFAH2; recombinant PAFAH2, FP-rhodamine activity probe, fluorescence polarization; inhibition, % at 3.39 µM; 340,000 tested, 0.99% active; Q99487;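 active means inhibition above the mean over all tested compounds plus 3 SD, cut at about 30% in these data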;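 further: inhibitors block probe labeling of enzyme so polarization drops; 0% = enzyme with DMSO and 100% = wells lacking PAFAH2 protein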
PAFAH1B2 FP inh = PAFAH1B2 (human) inhibition. AID 492953. recombinant PAFAH1B2, FP-rhodamine activity probe, fluorescence polarization. 340,000 tested, 1.2% active. inhibition, % at 3.39 µM. P68402;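 active means inhibition above the mean of all tested compounds plus 3 SD, cut at about 24% in these data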;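 further: 0% = enzyme with DMSO and 100% = wells lacking PAFAH1B2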
Target sequence (P68402 whole entry, looked up): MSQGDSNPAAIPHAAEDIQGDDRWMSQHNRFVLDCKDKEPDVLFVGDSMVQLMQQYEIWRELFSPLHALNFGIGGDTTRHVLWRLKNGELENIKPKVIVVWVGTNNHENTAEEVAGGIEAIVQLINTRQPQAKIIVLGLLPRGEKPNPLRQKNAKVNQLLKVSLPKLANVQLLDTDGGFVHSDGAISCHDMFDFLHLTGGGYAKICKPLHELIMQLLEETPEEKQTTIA
PP1 inh = PP1-alpha (human) inhibition in PP5 counter-screen | purified PP1alpha, OMFP fluorescence | 320,000 tested, 0.9% active | inhibition, % at 6.7 µM | AID 2235;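 active means inhibition above the mean inhibition of all tested compounds plus 3 SD, computed separately for each screening campaign, cut at about 15% in these data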
Target sequence (P62136 whole entry, looked up): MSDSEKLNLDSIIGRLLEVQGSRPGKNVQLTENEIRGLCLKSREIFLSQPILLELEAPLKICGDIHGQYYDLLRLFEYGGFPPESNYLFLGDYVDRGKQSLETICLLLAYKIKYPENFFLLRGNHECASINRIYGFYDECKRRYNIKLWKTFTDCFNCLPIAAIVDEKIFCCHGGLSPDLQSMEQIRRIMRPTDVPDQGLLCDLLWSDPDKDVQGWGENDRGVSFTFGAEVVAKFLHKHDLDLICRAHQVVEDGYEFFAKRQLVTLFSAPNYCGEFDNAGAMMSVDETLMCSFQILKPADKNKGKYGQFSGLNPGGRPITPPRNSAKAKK
PP1 confirm = human PP1 phosphatase inhibition, confirmation | AID 2358 | purified PP1alpha, OMFP substrate fluorescence | shares compounds with PP1 inh | 1,900 tested, 52% active | inhibition, % at 6.7 µM;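 active means mean PP1 inhibition above a set limit taken from the earlier primary screen, cut at about 15% in these data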
PP5 counter = inhibits human PP5 phosphatase in PP1 counter-screen. shares compounds with PP1 inh. purified PP5c, OMFP fluorescence. inhibition, % at 6.7 µM. 1,900 tested, 4% active. AID 2360;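 active means mean PP5 inhibition over triplicate wells above about 9.5% taken from the earlier PP1 screen, limit read from the data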
* = called active by the depositor. Sampled rows, rich in hits. Any-hit rate of the full collection: about 3.4%.

For CN(CCOc1ccccc1)C(=O)c1cc([N+](=O)[O-])cc([N+](=O)[O-])c1 the results were PP5 inh -1, pPAFAH FP inh -1, PAFAH1B3 FP inh 4, PAFAH2 inh 3, PAFAH1B2 FP inh 0 and PP1 inh 1.
Screening Cc1ccc(-n2c(O)c(/C=N/Nc3ccc(S(=O)(=O)N4CCOCC4)cc3[N+](=O)[O-])c3ccccc3c2=O)c(C)c1 returned PP5 inh 2, pPAFAH FP inh 2, PAFAH1B3 FP inh 18, PAFAH2 inh 34*, PAFAH1B2 FP inh 64*, PP1 inh 18*, PP1 confirm 18* and PP5 counter 5.
For CCN(CC)S(=O)(=O)c1ccc2c(c1)nc(CCC(=O)OCc1c(C)noc1C)n2C the results were PP5 inh -1, pPAFAH FP inh -4, PAFAH1B3 FP inh 2, PAFAH2 inh 10, PAFAH1B2 FP inh -1 and PP1 inh -1.
Cc1ccc(C)c(S(=O)(=O)N2CCC(c3nc4c(nnn4Cc4ccc(F)cc4)c(=O)[nH]3)CC2)c1 was read as PP5 inh 4, pPAFAH FP inh 4, PAFAH1B3 FP inh -3, PAFAH2 inh -3, PAFAH1B2 FP inh 6, PP1 inh 18*, PP1 confirm 7 and PP5 counter 1.
For C[C@H](CO)N1C[C@H](C)[C@@H](CN(C)S(=O)(=O)c2cccs2)Oc2ccc(NS(=O)(=O)c3ccc(F)cc3)cc2C1=O the results were pPAFAH FP inh 13, PAFAH1B3 FP inh 5, PAFAH2 inh 6 and PAFAH1B2 FP inh 11.
Cc1ccc(C2(c3ccccc3)NC(=O)N(CC(=O)NCc3ccccc3)C2=O)cc1C (stereo unspecified) was read as PP5 inh 5, pPAFAH FP inh 6, PAFAH1B3 FP inh 0, PAFAH2 inh -2, PAFAH1B2 FP inh 2 and PP1 inh 2.
`N#Cc1ccccc1NC(=O)CSc1nnc(-c2ccncc2)o1` gave PP5 inh 3, pPAFAH FP inh 0, PAFAH1B3 FP inh 15, PAFAH2 inh 4, PAFAH1B2 FP inh 7, PP1 inh 33*, PP1 confirm -2 and PP5 counter -2.
Cc1ccc(S(=O)(=O)N2CCN(S(=O)(=O)c3ccccc3Br)CC2)cc1 was read as pPAFAH FP inh 2, PAFAH1B3 FP inh 9, PAFAH2 inh -1 and PAFAH1B2 FP inh 10.
`Cc1cccc(-n2c(-c3ccncc3)n[nH]c2=S)c1C` gave PP5 inh 0, pPAFAH FP inh 30*, PAFAH1B3 FP inh 8, PAFAH2 inh -5, PAFAH1B2 FP inh 4, PP1 inh 19*, PP1 confirm -4 and PP5 counter -5.
Screening COC(=O)c1ccc(C2/C(=C(\O)c3ccc(OC)c(C)c3)C(=O)C(=O)N2c2cc(C)on2)cc1 (stereo unspecified) returned PP5 inh 2, pPAFAH FP inh 0, PAFAH1B3 FP inh -4, PAFAH2 inh 5, PAFAH1B2 FP inh 1, PP1 inh 19*, PP1 confirm 16* and PP5 counter -6.
Screening C#CCOCCOCCOCCNc1nc(N2CCN(C(=O)CCCCCCCCCCNC(=O)[C@@H](CCSC)n3cc(CCO)nn3)CC2)nc(N2CCN(C(=O)CCCCCCCCCCNC(=O)[C@H]([C@@H](C)CC)n3cc(CCCCN=C(N)N)nn3)CC2)n1 returned PP5 inh 3, pPAFAH FP inh 2, PAFAH1B3 FP inh -2, PAFAH2 inh -11, PAFAH1B2 FP inh 1, PP1 inh 55*, PP1 confirm 49* and PP5 counter 0.
Screening COc1cccc(N(C(=O)CS(=O)CC(=O)Nc2ccc(F)cc2)C(C(=O)NC2CCCCC2)c2cccs2)c1 (stereo unspecified) returned PP5 inh 1, pPAFAH FP inh 3, PAFAH1B3 FP inh -5, PAFAH2 inh -22, PAFAH1B2 FP inh -3, PP1 inh 20*, PP1 confirm 28* and PP5 counter 0.
`O=C(NCc1ccccc1)C1CCCN(C(=O)c2ccc(F)cc2)C1` (stereo unspecified) gave PAFAH1B3 FP inh 2, PAFAH2 inh 2 and PAFAH1B2 FP inh 2.
For O=C1C2C3CCC(O3)C2C(=O)N1c1nccs1 (stereo unspecified) the results were PAFAH1B3 FP inh 6, PAFAH2 inh 11 and PAFAH1B2 FP inh 8.
For Cc1ccc(S(=O)(=O)N2CCOCC2)cc1C(=O)NNC(=O)c1ccoc1C the results were PP5 inh -4, pPAFAH FP inh -1, PAFAH1B3 FP inh 5, PAFAH2 inh 2, PAFAH1B2 FP inh 4 and PP1 inh -4.
For Cc1cc(Cl)ccc1NC(=S)NCCC(c1ccccc1)c1ccccc1 the results were PP5 inh -1, pPAFAH FP inh -35, PAFAH1B3 FP inh -27, PAFAH2 inh -27, PAFAH1B2 FP inh -13, PP1 inh 18*, PP1 confirm -2 and PP5 counter 1.
O=C(O)C1C2CCC(O2)C1C(=O)NCCC1=CCCCC1 (stereo unspecified) was read as PP5 inh 69*, pPAFAH FP inh 2, PAFAH1B3 FP inh -4, PAFAH2 inh 5, PAFAH1B2 FP inh 4, PP1 inh 61*, PP1 confirm 31* and PP5 counter 41*.
Screening COc1cc2[nH]c(=O)n(CCCC(=O)N3CC=C(c4ccccc4)CC3)c(=O)c2cc1OC returned PP5 inh -1, pPAFAH FP inh -11, PAFAH1B3 FP inh 12, PAFAH2 inh -1, PAFAH1B2 FP inh -3 and PP1 inh -2.
For O=C(c1ccc(NS(=O)(=O)c2ccc3[nH]c(=O)[nH]c3c2)cc1)N1CCN(c2ccccc2O)CC1 the results were PP5 inh 2, pPAFAH FP inh 8, PAFAH1B3 FP inh 4, PAFAH2 inh 5, PAFAH1B2 FP inh 1 and PP1 inh -5.
For Cc1ccc(CCNS(=O)(=O)c2cc(Br)cnc2N)cc1 the results were PP5 inh 3, pPAFAH FP inh 1, PAFAH1B3 FP inh -1, PAFAH2 inh 4, PAFAH1B2 FP inh 15 and PP1 inh -4.
For O=c1[nH]c(C2CCN(S(=O)(=O)Cc3ccccc3)CC2)nc2c1nnn2Cc1ccccc1 the results were PP5 inh 2, pPAFAH FP inh 3, PAFAH1B3 FP inh 2, PAFAH2 inh 10, PAFAH1B2 FP inh 4 and PP1 inh 4.
`COc1ccc(CN2C(=O)c3cccnc3C2Nc2cc(Cl)ccc2OC)cc1` (stereo unspecified) gave PP5 inh 8, pPAFAH FP inh 5, PAFAH1B3 FP inh 0, PAFAH2 inh 5, PAFAH1B2 FP inh 3, PP1 inh 27*, PP1 confirm 26* and PP5 counter -2.
